What all share (assay type): functional
Test [1] has as its target Solute carrier family 2, facilitated glucose transporter member 1 (Homo sapiens) (UniProt P11166). The experiment in a line: ST_JUDE_LEISH: Cytotoxicity at 2uM final concentration against transgenic Leishmania Mexicana promastigotes LmGLUT1 that are glucose transport deficient and complemented with the human glucose transporter GLUT1. Activity is measured by DNA content using SYBR green in vitro.

Test [2] concerns the target Hexose transporter 1 (Plasmodium falciparum) (UniProt O97467). The experiment in a line: ST_JUDE_LEISH: Cytotoxicity at 2uM final concentration against transgenic Leishmania Mexicana promastigotes LmPfHT that are glucose transport deficient and complemented with the Plasmodium falciparum hexose transporter. Activity is measured by DNA content using SYBR green in vitro.

Test [3] addresses Glucose transporter (Leishmania mexicana) (UniProt O61059). The experiment in a line: ST_JUDE_LEISH: Cytotoxicity at 2uM final concentration against transgenic Leishmania Mexicana promastigotes LmGT2 that are glucose transport deficient and complemented with the L. Mexicana glucose transporter 2. Activity is measured by DNA content using SYBR green in vitro.

Chain of Solute carrier family 2, facilitated glucose transporter member 1 (Homo sapiens) (P11166 whole entry): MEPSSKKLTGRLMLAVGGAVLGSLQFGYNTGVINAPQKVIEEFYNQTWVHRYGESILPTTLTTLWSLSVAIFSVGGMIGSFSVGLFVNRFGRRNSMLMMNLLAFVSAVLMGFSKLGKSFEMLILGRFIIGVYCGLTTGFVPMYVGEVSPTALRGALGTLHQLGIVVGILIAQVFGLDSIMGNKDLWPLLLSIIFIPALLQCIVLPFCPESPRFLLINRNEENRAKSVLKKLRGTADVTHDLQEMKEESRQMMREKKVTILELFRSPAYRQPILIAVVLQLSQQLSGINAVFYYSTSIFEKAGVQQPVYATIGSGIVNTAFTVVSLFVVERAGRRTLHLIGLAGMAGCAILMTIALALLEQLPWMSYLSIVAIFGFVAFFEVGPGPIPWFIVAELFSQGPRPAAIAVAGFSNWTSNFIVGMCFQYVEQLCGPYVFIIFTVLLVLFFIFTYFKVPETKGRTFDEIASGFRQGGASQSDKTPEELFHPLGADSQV

Take `CCCCCCC1(C)N=C(N)N=C(N)C1c1ccc(Cl)c(Cl)c1` (configuration not stated): the inhibition (as a rule, the drop in the measured response relative to a control, in per cent) in test [1] worked out at 1.71%; in test [2], 1.39%; in test [3], 0.06%.

As to `COc1ccc2nccc([C@@H](O)CN3CCC(NCc4ccc5c(n4)NC(=O)CS5)C(F)C3)c2c1` (some centres not stated), the inhibition in test [1] amounted to 2.08%; in test [2], 1.5%; in test [3] it was 1.99%.

In the case of `COc1cccc(Nc2nc(C)cc(NCc3ccc(-n4ccnc4)cc3)n2)c1`, the values for the inhibition in test [1], in test [2] and in test [3] were 4.08%, 13.7% and 8.06%, respectively.

As for `COc1ccc(CNCCCCCNCc2ccc(Cl)c(Cl)c2)cc1Cl`, the inhibition stood at 3.98% in test [1], 3.58% in test [2] and 1.38% in test [3].

Regarding `Cc1ccccc1C1CCN(C2CCC(NC(=O)/C=C/c3ccc(F)c(F)c3)CC2)CC1` (configuration not stated), the inhibition in test [1] was -1.77%; in test [2], -1.74%; in test [3] it was -1.27%.

On to `CN(C)Cc1cccc2nc(-c3csc(Cc4cc(Cl)ccc4OCc4ccccc4)n3)[nH]c12`, for which the inhibition in test [1] worked out at 6.3%; in test [2] it was 3.36%; in test [3], 1.88%.

On to `CCCC(CNCc1cccc(OC(F)(F)F)c1)CNc1cc(=O)c2ccccc2[nH]1` (configuration not stated), for which the inhibition in test [1] came out at 3.23%; in test [2], 3.46%; in test [3] it was 2.94%.

Regarding `COc1ccccc1CCNc1nc(C)cc(N[C@@H](CC(C)C)C(=O)NCCc2ccccc2)n1`, the inhibition in test [1] came to 2.53%; in test [2] it was 5.72%; in test [3], 2.57%.

Take `COc1ccc(-c2cncc(-c3ccc(OC)c(OC)c3)n2)cc1OC`: the values for the inhibition in test [1], in test [2] and in test [3] were 2.76%, 2.56% and 3.88%, respectively.

`Cc1ccc(S(=O)(=O)N2CCN(C(=O)c3cc(-c4ccccc4)n[nH]3)CC2)cc1`: the inhibition in test [1] worked out at 4.96%; in test [2], 2.9%; in test [3], 2.37%.

On to `Nc1c2c(nc3ccc(Oc4ccc(Br)cc4Br)cc13)CCCC2`, for which the inhibition in test [1] was found to be 81.2%; in test [2], 84.6%; in test [3], 57.4%.

As to `Cc1cccc2nc(-c3ccc(-c4ccc(CNCCN5CCNCC5)cc4)s3)[nH]c12`, the inhibition in test [1] was determined as 2.77%; in test [2] it was 3.12%; in test [3], 3.22%.

Take `CN1CCN(CCCN(Cc2ccc(-c3cccc(CNCc4ccc5c(c4)OCO5)c3)cc2)C(=O)NC2CCCCC2)CC1`: the values for the inhibition in test [1], in test [2] and in test [3] were 4.38%, 1.35% and 0.88%, respectively.

On to `O=C(Nc1cccc(-c2ccc(-c3nc4cc(C(F)(F)F)ccc4[nH]3)cc2)c1)c1csnn1`, for which the inhibition in test [1] worked out at 5.44%; in test [2], 8%; in test [3], 0.51%.

Take `CC[C@H](C)[C@H](NC(=O)[C@H](CC1CCCCC1)[C@H](CC)N(O)C=O)C(=O)Nc1ccccn1`: the inhibition amounted to 8.41% in test [1], 8.39% in test [2] and 8.25% in test [3].

Consider `CCN(CCCN1CCCCC1)c1cc(C)nc(Nc2ccc(Cl)c(C(F)(F)F)c2)n1`, for which the inhibition in test [1] was 0.03%; in test [2], -0.3%; in test [3], -1.78%.

`CCCC1N=C(N)N=C(N)N1c1ccc(C)cc1` (configuration not stated): the inhibition in test [1] amounted to 4.06%; in test [2], 2.51%; in test [3], 2.47%.

As to `CN(C)CCN(C)Cc1ccc(-c2cccc(-c3nc4ccccc4[nH]3)c2)cc1`, the inhibition was -0.63% in test [1], 1.04% in test [2] and 0% in test [3].

`COc1cc(C(=O)N2CCOC(CCN3CCC(c4ccc(Cl)cc4)CC3)(c3ccc(Cl)c(Cl)c3)C2)cc(OC)c1OC` (configuration not stated): the inhibition in test [1] turned out to be 12.4%; in test [2], 11.2%; in test [3], 13.7%.

`O=C1OC2(CCN(C(=O)c3ccc(-n4cnnn4)cc3)CC2)CN1Cc1ccc(Cl)c(Cl)c1`: the values for the inhibition in test [1], in test [2] and in test [3] were 2.26%, 3.05% and 5.35%, respectively.

Turning to `CS(=O)(=O)N1CC2(CCN(CCC(NC(=O)NCc3ccc(Cl)c(Cl)c3)c3ccc(Cl)c(Cl)c3)CC2)c2ccccc21` (configuration not stated), the results for the inhibition in test [1], in test [2] and in test [3] were 0.66%, -2.55% and -1.75%, respectively.

Turning to `Cc1cc(C)c(S(=O)(=O)N2CCCCC(c3cccc(C(F)(F)F)c3)=N2)c(C)c1`, the inhibition in test [1] was 1.84%; in test [2], 1.41%; in test [3] it was 1.47%.

In the case of `O=C(Nc1cccc(C(F)(F)F)c1)c1cccc(S(=O)(=O)NCC2CCCN2CC2CCCCC2)c1` (configuration not stated), the inhibition in test [1] was 5.37%; in test [2] it was 3.21%; in test [3], 4.26%.

For the compound `CCCc1ccccc1Nc1nc(C)cc(N(CC)CCCN2CCCCC2)n1`, the inhibition in test [1] came to 5.33%; in test [2], 5.19%; in test [3], 5.53%.

Consider `CCc1ccc(S(=O)(=O)Nc2ccc(CCN3CCC(N4CCCCC4)CC3)cc2)cc1`, for which the inhibition in test [1] was determined as 13.9%; in test [2] it was 14.9%; in test [3], 11.4%.

Turning to `COc1cc(Nc2nc(N)c3cc(OC)c(OC)cc3n2)cc(OC)c1`, the values for the inhibition in test [1], in test [2] and in test [3] were 6.58%, 5.6% and 3.12%, respectively.

With `CS(=O)(=O)N(c1ccccc1)c1cc(C(=O)N[C@@H](Cc2ccccc2)[C@H](O)CNC2CC2)cc(N2CCCC2=O)c1`, the inhibition in test [1] worked out at 4.45%; in test [2], 5.62%; in test [3], 4.38%.

Regarding `CCOC(=O)N/N=C/[C@H](CCc1ccccc1)NC(=O)[C@H](CC(C)C)NC(=O)c1cc2cccc(OC)c2o1`, the inhibition was found to be 4.25% in test [1], 5.56% in test [2] and 5.67% in test [3].

Take `CC(=O)Nc1ccc(OCCCCN(Cc2ccccc2C(F)(F)F)c2ccc(C#N)c(C(F)(F)F)c2)c(Cl)c1`: the values for the inhibition in test [1], in test [2] and in test [3] were 4.39%, 4.65% and 4.57%, respectively.

In the case of `O=C(NCCNc1ccnc(Nc2ccc(F)cc2)n1)c1cc2ccccc2s1`, the inhibition in test [1] came to 5.85%; in test [2] it was 7.62%; in test [3], 0.69%.

For the compound `CCc1cc(COc2ccc(CNCCC(C)C)cc2I)c(OCc2ccccc2)c(COc2ccc(CNCCC(C)C)cc2I)c1`, the inhibition in test [1] was -0.25%; in test [2] it was -3.29%; in test [3], 3.76%.

With `CC(C)c1ccc(NC(=O)c2ccc(C(=O)NC3CCN(CC4CCCCC4)CC3)cc2)cc1`, the inhibition in test [1] was 0.94%; in test [2], -0.49%; in test [3] it was 0.52%.

As to `CNc1nc(N/N=C/c2cc3c(cc2[N+](=O)[O-])OCO3)nc(Nc2cccc(C(F)(F)F)c2)n1`, the inhibition in test [1] was determined as 6.24%; in test [2] it was 5.94%; in test [3], 2.16%.

Consider `NCC1CCCN1Cc1ccc(-c2ccc(-c3nc4cc(C(F)(F)F)ccc4[nH]3)cc2)cc1` (configuration not stated), for which the results for the inhibition in test [1], in test [2] and in test [3] were 3.73%, 1.2% and 1.46%, respectively.

The values are drawn from ChEMBL document CHEMBL3433997, “St. Jude Leishmania screening dataset” (2016).
